# Assay results published in article PMC7862700, “An all-to-all approach to the identification of sequence-specific readers for epigenetic DNA modifications on cytosine”.
# Target: T1, SPIC (Homo sapiens, UniProt Q8N5J4 1-248)
# T1 sequence: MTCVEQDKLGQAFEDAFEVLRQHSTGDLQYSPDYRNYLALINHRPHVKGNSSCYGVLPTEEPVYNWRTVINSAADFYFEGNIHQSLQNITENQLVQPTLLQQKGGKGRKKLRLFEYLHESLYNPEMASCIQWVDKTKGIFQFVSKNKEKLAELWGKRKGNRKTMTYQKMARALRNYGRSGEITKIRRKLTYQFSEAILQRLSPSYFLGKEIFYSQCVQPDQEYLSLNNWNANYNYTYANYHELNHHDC
# Assay: DAPPL (digital affinity profiling via proximity ligation, sequencing); 10 mM Tris-HCl pH 7.5, 50 mM NaCl, 1 mM DTT, 4% glycerol, room temperature, 30 min; GST-TFs on glutathione beads, 16-mer random dsDNA library, 0.1% formaldehyde crosslink after washing; high values mean tight binding
# Conditions: protein: recombinant; tags: N-terminal GST; dsDNA, one strand shown
# Method in brief: (§1)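 In yeast, human transcription factors were expressed with a GST fusion, then pulled down on glutathione beads and given DNA barcodes. Pooled with a tag-only sample, they were exposed to 200 nmole of a 16-mer random double-stranded DNA library (Tris/NaCl/DTT/glycerol buffer, room temperature, 30 min), washed, crosslinked with 0.1% formaldehyde, proximity-ligated using BsaI/T4 ligase for 1 h at 37 °C, PCR-amplified and read on an Illumina NextSeq500. Each hexamer's frequency of reads for a factor, divided by the matching frequency for the tag-only sample, gives the binding signal.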
row,Sequence,binding signal
1,ATCCAA,"1.12 fold enrichment (6-mer frequency, TF over GST control)"
2,TGAATG,"1.03 fold enrichment (6-mer frequency, TF over GST control)"
3,GGTTTA,"1.13 fold enrichment (6-mer frequency, TF over GST control)"
4,GTTCGA,"1.15 fold enrichment (6-mer frequency, TF over GST control)"
5,AGGAAA,"1.42 fold enrichment (6-mer frequency, TF over GST control)"
6,CCGACA,"1.34 fold enrichment (6-mer frequency, TF over GST control)"
7,GCCGAT,"1.03 fold enrichment (6-mer frequency, TF over GST control)"
8,TGATCA,"1.16 fold enrichment (6-mer frequency, TF over GST control)"
9,AGTTAA,"1.05 fold enrichment (6-mer frequency, TF over GST control)"
10,CTGAAG,"1.01 fold enrichment (6-mer frequency, TF over GST control)"
11,AGGTTT,"1.03 fold enrichment (6-mer frequency, TF over GST control)"
12,TTATTA,"1.31 fold enrichment (6-mer frequency, TF over GST control)"
13,TAGTAA,"1.07 fold enrichment (6-mer frequency, TF over GST control)"
14,TACTGG,"1.22 fold enrichment (6-mer frequency, TF over GST control)"
15,TGAGCT,"1.03 fold enrichment (6-mer frequency, TF over GST control)"
16,TTTGAG,"1.36 fold enrichment (6-mer frequency, TF over GST control)"
17,GTTAAT,"1.11 fold enrichment (6-mer frequency, TF over GST control)"
18,TGTACG,"1.23 fold enrichment (6-mer frequency, TF over GST control)"
19,AACTTG,"1.27 fold enrichment (6-mer frequency, TF over GST control)"

row,Sequence,binding signal
1,TCCCAG,"1.01 fold enrichment (6-mer frequency, TF over GST control)"
2,CGATAT,"1.11 fold enrichment (6-mer frequency, TF over GST control)"
3,TAAGGT,"1.11 fold enrichment (6-mer frequency, TF over GST control)"
4,AAAAGT,"1.1 fold enrichment (6-mer frequency, TF over GST control)"
5,GTTAAG,"1.06 fold enrichment (6-mer frequency, TF over GST control)"
6,TAGAAT,"1.04 fold enrichment (6-mer frequency, TF over GST control)"
7,GCGTTC,"1.11 fold enrichment (6-mer frequency, TF over GST control)"
8,CTGCCA,"1.18 fold enrichment (6-mer frequency, TF over GST control)"
9,CCCCGA,"1.14 fold enrichment (6-mer frequency, TF over GST control)"
10,GCACTC,"1.25 fold enrichment (6-mer frequency, TF over GST control)"
11,AAACTG,"1.07 fold enrichment (6-mer frequency, TF over GST control)"
12,TAGTCC,"1.16 fold enrichment (6-mer frequency, TF over GST control)"
13,TGATAT,"1.05 fold enrichment (6-mer frequency, TF over GST control)"
14,TCGCAC,"1.06 fold enrichment (6-mer frequency, TF over GST control)"
15,GAAACT,"1.25 fold enrichment (6-mer frequency, TF over GST control)"
16,GGAATT,"1.11 fold enrichment (6-mer frequency, TF over GST control)"
17,TTCGGC,"1.1 fold enrichment (6-mer frequency, TF over GST control)"
18,TCTGGG,"1.11 fold enrichment (6-mer frequency, TF over GST control)"
19,AGTAAT,"1.12 fold enrichment (6-mer frequency, TF over GST control)"

# Target: ELF4 (Homo sapiens, UniProt Q99607 1-663)
# Sequence (Q99607 whole entry): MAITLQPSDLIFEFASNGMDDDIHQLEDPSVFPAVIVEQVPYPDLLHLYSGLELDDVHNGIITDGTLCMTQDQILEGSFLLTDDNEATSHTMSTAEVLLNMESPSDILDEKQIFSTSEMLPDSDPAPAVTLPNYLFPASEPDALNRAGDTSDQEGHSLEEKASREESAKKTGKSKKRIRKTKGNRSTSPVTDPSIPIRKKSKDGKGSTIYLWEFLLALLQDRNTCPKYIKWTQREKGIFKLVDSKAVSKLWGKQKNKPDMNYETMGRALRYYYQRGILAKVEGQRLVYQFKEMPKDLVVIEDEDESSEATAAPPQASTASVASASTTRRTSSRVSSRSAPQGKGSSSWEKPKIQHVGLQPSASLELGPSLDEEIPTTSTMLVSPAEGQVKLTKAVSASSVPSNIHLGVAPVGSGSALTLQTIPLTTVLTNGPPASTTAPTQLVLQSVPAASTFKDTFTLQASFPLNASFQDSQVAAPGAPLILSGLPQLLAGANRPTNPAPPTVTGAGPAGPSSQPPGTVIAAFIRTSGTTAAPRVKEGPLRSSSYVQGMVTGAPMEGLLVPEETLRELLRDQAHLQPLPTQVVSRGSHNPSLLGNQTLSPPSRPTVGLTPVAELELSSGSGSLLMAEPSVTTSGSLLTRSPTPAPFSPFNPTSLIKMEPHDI
# Assay: as above
# Conditions: protein: recombinant; tags: N-terminal GST; dsDNA, one strand shown
# Method in brief: as §1
row,Sequence,binding signal
1,GTTAAA,"1.07 fold enrichment (6-mer frequency, TF over GST control)"
2,TGTACC,"1.26 fold enrichment (6-mer frequency, TF over GST control)"
3,ATCCAA,"1.23 fold enrichment (6-mer frequency, TF over GST control)"
4,TGAATG,"1.16 fold enrichment (6-mer frequency, TF over GST control)"
5,GGTTTA,"1.06 fold enrichment (6-mer frequency, TF over GST control)"
6,GTTCGA,"1.12 fold enrichment (6-mer frequency, TF over GST control)"
7,AGGAAA,"1.35 fold enrichment (6-mer frequency, TF over GST control)"
8,CCGACA,"1.13 fold enrichment (6-mer frequency, TF over GST control)"
9,GCCGAT,"1.16 fold enrichment (6-mer frequency, TF over GST control)"
10,TGATCA,"1.1 fold enrichment (6-mer frequency, TF over GST control)"
11,AGTTAA,"1.15 fold enrichment (6-mer frequency, TF over GST control)"
12,CTGAAG,"1.11 fold enrichment (6-mer frequency, TF over GST control)"
13,AGGTTT,"1.07 fold enrichment (6-mer frequency, TF over GST control)"
14,TTATTA,"1.18 fold enrichment (6-mer frequency, TF over GST control)"
15,TAGTAA,"1.05 fold enrichment (6-mer frequency, TF over GST control)"
16,TACTGG,"1.19 fold enrichment (6-mer frequency, TF over GST control)"
17,TGAGCT,"1.1 fold enrichment (6-mer frequency, TF over GST control)"
18,TTTGAG,"1.02 fold enrichment (6-mer frequency, TF over GST control)"
19,GTTAAT,"1.14 fold enrichment (6-mer frequency, TF over GST control)"
20,TGTACG,"1.2 fold enrichment (6-mer frequency, TF over GST control)"

row,Sequence,binding signal
1,AACTTG,"1.28 fold enrichment (6-mer frequency, TF over GST control)"
2,TCCCAG,"1.15 fold enrichment (6-mer frequency, TF over GST control)"
3,CGATAT,"1.11 fold enrichment (6-mer frequency, TF over GST control)"
4,TAAGGT,"1.19 fold enrichment (6-mer frequency, TF over GST control)"
5,AAAAGT,"1.1 fold enrichment (6-mer frequency, TF over GST control)"
6,GTTAAG,"1.1 fold enrichment (6-mer frequency, TF over GST control)"
7,TAGAAT,"1.13 fold enrichment (6-mer frequency, TF over GST control)"
8,GCGTTC,"1.1 fold enrichment (6-mer frequency, TF over GST control)"
9,CTGCCA,"1.25 fold enrichment (6-mer frequency, TF over GST control)"
10,CCCCGA,"1.29 fold enrichment (6-mer frequency, TF over GST control)"
11,GCACTC,"1.31 fold enrichment (6-mer frequency, TF over GST control)"
12,AAACTG,"1.1 fold enrichment (6-mer frequency, TF over GST control)"
13,TAGTCC,"1.07 fold enrichment (6-mer frequency, TF over GST control)"
14,TGATAT,"1.12 fold enrichment (6-mer frequency, TF over GST control)"
15,TCGCAC,"1.13 fold enrichment (6-mer frequency, TF over GST control)"
16,GAAACT,"1.24 fold enrichment (6-mer frequency, TF over GST control)"
17,GGAATT,"1.07 fold enrichment (6-mer frequency, TF over GST control)"
18,TTCGGC,"1.19 fold enrichment (6-mer frequency, TF over GST control)"
19,TCTGGG,"1.08 fold enrichment (6-mer frequency, TF over GST control)"
20,AGTAAT,"1.1 fold enrichment (6-mer frequency, TF over GST control)"

# Target: T2, ELK4 (Homo sapiens, UniProt P28324-2 1-405)
# T2 sequence: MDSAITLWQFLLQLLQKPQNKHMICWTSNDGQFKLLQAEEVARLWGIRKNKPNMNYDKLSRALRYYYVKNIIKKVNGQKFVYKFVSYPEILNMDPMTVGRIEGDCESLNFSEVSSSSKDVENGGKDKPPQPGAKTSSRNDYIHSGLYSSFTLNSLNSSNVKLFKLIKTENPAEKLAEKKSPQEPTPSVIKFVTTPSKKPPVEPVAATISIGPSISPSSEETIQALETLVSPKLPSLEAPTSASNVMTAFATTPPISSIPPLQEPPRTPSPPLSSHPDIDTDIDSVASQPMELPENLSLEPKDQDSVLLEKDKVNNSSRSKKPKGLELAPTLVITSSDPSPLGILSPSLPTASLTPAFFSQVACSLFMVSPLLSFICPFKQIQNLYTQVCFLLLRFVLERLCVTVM
# Assay: as above
# Conditions: protein: recombinant; tags: N-terminal GST; dsDNA, one strand shown
# Method in brief: as §1
row,Sequence,binding signal
1,GTTAAA,"1.04 fold enrichment (6-mer frequency, TF over GST control)"
2,TGTACC,"1.39 fold enrichment (6-mer frequency, TF over GST control)"
3,ATCCAA,"1.16 fold enrichment (6-mer frequency, TF over GST control)"
4,TGAATG,"1.2 fold enrichment (6-mer frequency, TF over GST control)"
5,GGTTTA,"1.13 fold enrichment (6-mer frequency, TF over GST control)"
6,GTTCGA,"1.07 fold enrichment (6-mer frequency, TF over GST control)"
7,AGGAAA,"1.2 fold enrichment (6-mer frequency, TF over GST control)"
8,CCGACA,"1.14 fold enrichment (6-mer frequency, TF over GST control)"
9,GCCGAT,"1.13 fold enrichment (6-mer frequency, TF over GST control)"
10,TGATCA,"1.02 fold enrichment (6-mer frequency, TF over GST control)"
11,AGTTAA,"1.15 fold enrichment (6-mer frequency, TF over GST control)"
12,CTGAAG,"1.05 fold enrichment (6-mer frequency, TF over GST control)"
13,AGGTTT,"1.06 fold enrichment (6-mer frequency, TF over GST control)"
14,TTATTA,"1.03 fold enrichment (6-mer frequency, TF over GST control)"
15,TAGTAA,"1.04 fold enrichment (6-mer frequency, TF over GST control)"
16,TACTGG,"1.15 fold enrichment (6-mer frequency, TF over GST control)"
17,TGAGCT,"1.17 fold enrichment (6-mer frequency, TF over GST control)"
18,TTTGAG,"1.23 fold enrichment (6-mer frequency, TF over GST control)"
19,GTTAAT,"1.05 fold enrichment (6-mer frequency, TF over GST control)"
20,TGTACG,"1.34 fold enrichment (6-mer frequency, TF over GST control)"

row,Sequence,binding signal
1,AACTTG,"1.11 fold enrichment (6-mer frequency, TF over GST control)"
2,TCCCAG,"1.25 fold enrichment (6-mer frequency, TF over GST control)"
3,CGATAT,"1.19 fold enrichment (6-mer frequency, TF over GST control)"
4,TAAGGT,"1.06 fold enrichment (6-mer frequency, TF over GST control)"
5,AAAAGT,"1.24 fold enrichment (6-mer frequency, TF over GST control)"
6,GTTAAG,"1.06 fold enrichment (6-mer frequency, TF over GST control)"
7,TAGAAT,"1.14 fold enrichment (6-mer frequency, TF over GST control)"
8,GCGTTC,"1.02 fold enrichment (6-mer frequency, TF over GST control)"
9,CTGCCA,"1.33 fold enrichment (6-mer frequency, TF over GST control)"
10,CCCCGA,"1.15 fold enrichment (6-mer frequency, TF over GST control)"
11,GCACTC,"1.33 fold enrichment (6-mer frequency, TF over GST control)"
12,AAACTG,"1.06 fold enrichment (6-mer frequency, TF over GST control)"
13,TAGTCC,"1.12 fold enrichment (6-mer frequency, TF over GST control)"
14,TGATAT,"1.14 fold enrichment (6-mer frequency, TF over GST control)"
15,TCGCAC,"1.08 fold enrichment (6-mer frequency, TF over GST control)"
16,GAAACT,"1.14 fold enrichment (6-mer frequency, TF over GST control)"
17,GGAATT,"1.1 fold enrichment (6-mer frequency, TF over GST control)"
18,TTCGGC,"1.07 fold enrichment (6-mer frequency, TF over GST control)"
19,TCTGGG,"1.22 fold enrichment (6-mer frequency, TF over GST control)"
20,AGTAAT,"1.08 fold enrichment (6-mer frequency, TF over GST control)"
